Source: PubChem BioAssay (NCATS)
Values joined by “and” are separate entries in the source; they are usually repeats but may differ in a detail not shown here. Equal entries are not always repeated. Results filed as inconclusive are left out. Active and inactive are the calls of the source. Unless noted, the call rests on the fitted dose curve; in most records, active means well fitted curve in the direction sought with a large enough effect; inconclusive means small, poorly fitted or top-dose-only effect, or another doubt; inactive means no such curve, though single readings can be large; an effect the other way counts as inactive or inconclusive.

What was measured:
[1] = test system: Zika virus NS2B-NS3 protease (unlinked complex); assay: Primary screen GU Rhodamine qHTS for Zika virus inhibitors: Unlinked NS2B-NS3 protease assay (AID 1347159); further: on the % scale 0 is the no-effect control and ±100 the full control effect; nearly all actives have a fitted effect of over 60% in size
In short: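 Noncovalent NS2B hydrophilic domain–NS3 protease domain complex (25 nM) preincubated 15 min at room temperature with compounds (up to 114 microM) in 10 mM Tris-HCl pH 8.0, 0.01% Tween 20; 1.5 microM Rhodamine110 substrate added, fluorescence change over 15 min fitted to Hill equation.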

[2] = test system: Zika virus NS2B-NS3 protease (linked construct); assay: Primary screen NINDS Rhodamine qHTS for Zika virus inhibitors (AID 1347160); further: nearly all actives have a fitted effect of over 55% in size
In short: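 Purified linked NS2B-NS3 protease (NS2B hydrophilic domain joined to NS3 protease by flexible linker), 25 nM in 10 mM Tris-HCl pH 8.0, 0.01% Tween 20. Compounds titrated, 15 min preincubation at room temperature; 1.5 microM Rhodamine110 substrate, FITC fluorescence change over 15 min.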

[3] = target: Luciferin 4-monooxygenase (Photinus pyralis) (UniProt P08659); assay: Primary firefly luciferase (FLuc) qHTS assay for identification of artifact compounds. (AID 1845220); further: nearly all actives have a fitted effect of over 60% in size
In short: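 Reaction readout was CCD-imaged luminescence, taken 5 min after adding 10 nM purified firefly enzyme to compound-treated wells holding 10 uM luciferin and ATP in pH 7.6 buffer.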

[4] = test system: Nanoluciferase (engineered Oplophorus gracilirostris luciferase); assay: Primary Nanoluciferase (NLuc) qHTS assay for identification of artifact compounds. (AID 1845222);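 further: NLuc secreted into diluted conditioned medium of S16 cells; 0% = DMSO and -100% = no enzyme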
In short: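 Concentration-response data were obtained by luminescence after 5 min with Nano-Glo substrate at 1:100. The enzyme was diluted S16 NLuc-expressing cell medium, preincubated with compound for 15 min at RT. Curves were fitted with a 4-parameter Hill model.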

CASKI = assay: Primary qHTS to identify gynecologic anti-cancer compounds using libraries of approved drugs and bioactive compounds (AID 1345084); conditions: Gynecologic cancer cell panel viability, ATPlite luminescence, 48 h; series mostly up to 57.5 µM; further: nearly all actives have a fitted effect of over 55% in size; further: potency means the concentration at half of the fitted maximal effect
In short: (§1)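 Cells, 1,000 per well, were allowed to settle for 16 h at 37 C before compound addition. Five concentrations were tested for 48 h, and viability was read by ATPlite luminescence after 15 min at room temperature.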

Es-2 = assay: as above; conditions: Gynecologic cancer cell panel viability, ATPlite luminescence, 48 h; series mostly up to 57.5 µM
In short: as §1

HeLa = assay: as above; conditions: Gynecologic cancer cell panel viability, ATPlite luminescence, 48 h; series mostly up to 57.5 µM
In short: as §1

Hek293T = assay: as above; conditions: Gynecologic cancer cell panel viability, ATPlite luminescence, 48 h, control line for the selectivity index; series mostly up to 57.5 µM
In short: as §1

JEG-3 = assay: as above; conditions: Gynecologic cancer cell panel viability, ATPlite luminescence, 48 h; series mostly up to 57.5 µM
In short: as §1

Tov-21-G = assay: as above; conditions: Gynecologic cancer cell panel viability, ATPlite luminescence, 48 h; series mostly up to 57.5 µM
In short: as §1

Tov112D = assay: as above; conditions: Gynecologic cancer cell panel viability, ATPlite luminescence, 48 h; series mostly up to 57.5 µM
In short: as §1

[5] = target: Calcium and integrin-binding protein 1 (Homo sapiens) (UniProt Q99828); assay: Primary qHTS for Identification of Calcium Integrin Binding Protein 1 (CIB1) Competitor (AID 1508620);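 further: GST tagged CIB1 binding a fluorescein labelled alphaIIb integrin peptide tracer; top concentration of the series differs between compounds; on the % scale 0 is the no-effect control and ±100 the full control effect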
Calcium and integrin-binding protein 1 (Homo sapiens), sequence (Q99828 whole entry, looked up): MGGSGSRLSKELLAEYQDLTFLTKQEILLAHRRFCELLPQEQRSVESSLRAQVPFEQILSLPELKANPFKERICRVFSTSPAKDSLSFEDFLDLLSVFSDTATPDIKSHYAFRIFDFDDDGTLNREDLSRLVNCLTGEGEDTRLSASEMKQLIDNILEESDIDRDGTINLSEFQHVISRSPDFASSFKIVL
In short: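 Fluorescence polarization competition: CIB1-GST (1 uM final) preincubated with compound 15 min at room temperature, then FITC-labeled alphaIIb peptide (100 nM final) added for another 15 min. Polarization read at Ex 480/Em 540.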

[6] = Primary qHTS for inhibitors of nuclear receptor binding SET domain protein 2 (NSD2) in an isogenic RCH-ACV NSD2 p.E1099K mutant (9B) (AID 1645876); further: potency means the concentration at half of the fitted maximal effect; nearly all actives have a fitted effect of over 70% in size
[7] = target: Glutathione peroxidase 1 (Homo sapiens) (UniProt P07203); assay: Primary qHTS Assay for Inhibitors of Recombinant Selenoprotein Glutathione Peroxidase 1 (GPX1) (AID 1845191); further: nearly all actives have a fitted effect of over 65% in size
Glutathione peroxidase 1 (Homo sapiens), sequence (P07203 whole entry, looked up): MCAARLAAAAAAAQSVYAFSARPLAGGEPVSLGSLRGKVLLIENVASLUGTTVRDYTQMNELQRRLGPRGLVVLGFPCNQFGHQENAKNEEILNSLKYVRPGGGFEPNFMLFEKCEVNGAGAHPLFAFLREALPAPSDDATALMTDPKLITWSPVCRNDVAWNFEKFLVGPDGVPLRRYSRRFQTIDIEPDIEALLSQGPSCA
In short: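 Recombinant GPX1 (10 nM final) was preincubated with compound for 30 min at room temperature, then reacted with 1 mM GSH, 0.5 mM CHP, 0.5 mM NADPH and 100 nM glutathione reductase; NADPH fluorescence (340/450 nm) was read at 0 and 15 min.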

[8] = target: Phospholipid hydroperoxide glutathione peroxidase GPX4 (Homo sapiens) (UniProt P36969); assay: Primary qHTS Assay for Inhibitors of Recombinant Selenoprotein Glutathione Peroxidase 4 (GPX4) (AID 1845192); conditions: outcome: dose series up to 50 µM unless noted; further: nearly all actives have a fitted effect of over 65% in size
Phospholipid hydroperoxide glutathione peroxidase GPX4 (Homo sapiens), sequence (P36969 whole entry, looked up): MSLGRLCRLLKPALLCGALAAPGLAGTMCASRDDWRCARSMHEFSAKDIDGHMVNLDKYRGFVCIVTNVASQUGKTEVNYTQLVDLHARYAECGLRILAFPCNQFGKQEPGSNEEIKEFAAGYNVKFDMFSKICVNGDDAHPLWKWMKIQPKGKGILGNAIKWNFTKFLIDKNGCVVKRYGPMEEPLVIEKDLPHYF
In short: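 GR-coupled readout: 100 nM GR, 1 mM GSH, 0.5 mM NADPH; NADPH fluorescence (ex 340/em 450 nm) read at t=0 and after 15 min RT. GPX4 200 nM, preincubated 30 min with compound; substrate 0.5 mM CHP.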

OV90 = assay: Primary qHTS to identify gynecologic anti-cancer compounds using libraries of approved drugs and bioactive compounds (AID 1345084); conditions: Gynecologic cancer cell panel viability, ATPlite luminescence, 48 h; series mostly up to 57.5 µM; further: nearly all actives have a fitted effect of over 55% in size; further: potency means the concentration at half of the fitted maximal effect
In short: as §1

[9] = P-glycoprotein substrates identified in KB-8-5-11 adenocarcinoma cell line, qHTS therapeutic library screen (AID 1346987); further: potency means the concentration at half of the fitted maximal effect; nearly all actives have a fitted effect of over 65% in size
In short: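 Steps: plate 500 KB-8-5-11 cells/well in DMEM + 10% FCS (colchicine removed); pin compounds in dose-response; incubate 72 h, 37 degree C, 5% CO2; add CellTiter-Glo, 5 min; read luminescence.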

[10] = Primary qHTS for inhibitors of nuclear receptor binding SET domain protein 2 (NSD2) in an RCH-ACV wild type WT cells (2C) (AID 1645877); further: potency means the concentration at half of the fitted maximal effect; nearly all actives have a fitted effect of over 70% in size
C33A = assay: Primary qHTS to identify gynecologic anti-cancer compounds using libraries of approved drugs and bioactive compounds (AID 1345084); conditions: Gynecologic cancer cell panel viability, ATPlite luminescence, 48 h; series mostly up to 57.5 µM; further: nearly all actives have a fitted effect of over 55% in size; further: potency means the concentration at half of the fitted maximal effect
In short: as §1

[11] = qHTS drug screen for cell cycle checkpoint inhibitors in PARPi-resistant BRCA-mutant ovarian cancer cell lines. (AID 1963452; calls by dose curve); conditions: PEO1/OlaR viability, CellTiter-Glo luminescence, 96 h, stronger effect = lower value
In short: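 PEO1, PEO4 and PEO1/OlaR ovarian cancer cells, 600 per well, exposed 96 h at 37C to a dilution series. Viability read by CellTiter-Glo luminescence, normalized to DMSO and empty wells; activity summarized as Z-AUC.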

N#Cc1ccc2c(c1)CCN(CCC1CCC(NC(=O)c3ccnc4ccccc34)CC1)C2 (stereo not given)
inactive: Potency [1] | Potency [2] | Potency [3] | Potency [4] | Potency (CASKI) | Potency (Es-2) | Potency (HeLa) | Potency (Hek293T) | Potency (JEG-3) | Potency (Tov-21-G) | Potency (Tov112D)

C=C(C)C(=O)O[C@H]1[C@H]2C(=C)C(=O)O[C@@H]2C[C@@H](C)[C@@H]2O[C@@H]2C(=O)[C@](C)(O)[C@@H]1OC(C)=O
active: Potency [6] 2.82 µM | Potency (Hek293T) 10 µM
inactive: Potency [1] | Potency [2] | outcome [5] | Potency [7] | Potency [8] | Potency [3] | Potency [4] | Potency (HeLa) | Potency (OV90) | Potency (Tov112D)

C=C1C(=O)O[C@@H]2C[C@@]3(C)CCC[C@H](C)C3=C[C@H]12
active: Potency [9] 14.6 µM | Potency [6] 14.5 µM | Potency [10] 12.9 µM
inactive: Potency [1] | Potency [2] | outcome [5] | Potency [7] | Potency [8] | Potency [4] | Potency (C33A) | Potency (CASKI) | Potency (HeLa) | Potency (Hek293T) | Potency (JEG-3) | Potency (OV90) | Potency (Tov112D)

COc1cc2nc(N3CCN(C)CC3)nc(NC3CCN(Cc4ccccc4)CC3)c2cc1OC
active: Potency [9] 16.4 µM | Potency [6] 6.49 µM | Potency (OV90) 22.4 µM
inactive: Potency [1] | Potency [2] | outcome [5] | Potency [7] | Potency [3] | Potency [4] | Potency (C33A) | Potency (HeLa) | Potency (Hek293T)

Clc1ccccc1CNCC1CCC(CNCc2ccccc2Cl)CC1 (stereo not given)
inactive: Potency [1] | Potency [2] | outcome [5] | Potency [7] | Potency [8] | Potency [3] | Potency [4] | Potency (C33A) | Potency (CASKI) | Potency (HeLa) | Potency (Hek293T) | Potency (OV90) | Potency (Tov-21-G)
active: Potency [6] 18.3 µM | Potency [10] 20.5 µM

O=C(/C=C/n1cnc(-c2cc(C(F)(F)F)cc(C(F)(F)F)c2)n1)NNc1cnccn1
inactive: Potency [2] | outcome [5] | Potency [7] | Potency [8] | Potency [3] | Potency [4] | Potency (C33A) | Potency (CASKI) | Potency (HeLa)
active: Potency [6] 1.63 µM

FC(F)(F)c1ccc(CNc2ccc(Cc3c[nH]c4ncccc34)cn2)cc1
active: Potency [6] 16.3 µM and 10.5 µM | Potency [10] 14.5 µM and 8.33 µM
-0.926: Z-AUC ([11]; measured here: PEO4 Z-AUC)
-1.25: Z-AUC ([11]; measured here: PEO1 parental Z-AUC)
inactive: Potency [1] | Potency [2] | outcome [5] | Potency [7] | Potency [8] | Potency [3] | Potency [4] | Z-AUC [11] -0.674 | Potency (Es-2) | Potency (JEG-3) | Potency (OV90) | Potency (Tov-21-G)

CCOc1cc(CNC2CCCC2)cc(Cl)c1OCc1ccc(Cl)cc1
inactive: Potency [1] | Potency [2] | outcome [5] | Potency [7] | Potency [8] | Potency [4] | Potency (JEG-3)
active: Potency [6] 11.5 µM | Potency [10] 14.5 µM

CCOc1ccc(-c2nc(-c3cccc4c3CCC4NCCO)no2)cc1OCC (stereo not given)
inactive: Potency [1] | Potency [2] | outcome [5] | Potency [7] | Potency [8] | Potency [4] | Potency (C33A) | Potency (CASKI) | Potency (HeLa) | Potency (Hek293T) | Potency (JEG-3) | Potency (Tov-21-G) | Potency (Tov112D)
active: Potency [6] 6.49 µM | Potency [10] 7.28 µM

CC(C)COc1ccc(CNC(=O)N(Cc2ccc(F)cc2)C2CCN(C)CC2)cc1
active: Potency [9] 16.4 µM | Potency [6] 20.5 µM | Potency [10] 18.3 µM
inactive: Potency [1] | Potency [2] | outcome [5] | Potency [7] | Potency [8] | Potency [3] | Potency [4] | Potency (C33A) | Potency (HeLa) | Potency (Hek293T) | Potency (Tov-21-G) | Potency (Tov112D)

CCOC(=O)CN[C@@H](C(=O)N1CC[C@H]1C(=O)NCc1ccc(/C(N)=N/O)cc1)C1CCCCC1
inactive: Potency [7] | Potency [8]

CC(=O)Nc1nc2c(Oc3cc(-c4ccc(C(F)(F)F)cc4)ncn3)cccc2s1
inactive: Potency [1] | outcome [5] | Potency [7] | Potency [8] | Potency [3] | Potency [4] | Potency (C33A) | Potency (JEG-3) | Potency (Tov112D)
active: Potency [6] 6.49 µM | Potency [10] 4.09 µM | Potency (Tov-21-G) 22.4 µM
